# Assay outcomes as filed in PubChem BioAssay.
# Most compounds without a hit are left out; they make up all but 3.8% or so of the library.
# MPTP inh = inhibitors of mitochondrial permeability transition pore; inhibition, % at 10 µM; 1.4% of 360,000 active; isolated mouse mitochondria, Ca2+ swelling absorbance, 30 min;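 active = inhibition of 50% or more, scaled per plate between neutral and stimulator controls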;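 note: 0% = DMSO wells given calcium and 100% = 1 mM EGTA wells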
# SUMO Mot1 rescue = inhibitors of SUMOylation pathway: yeast Mot1-301 growth rescue | 1% of 320,000 active | S. cerevisiae Mot1-301 growth rescue, ATP luminescence, 38.5C; percent above DMSO median, 100 means doubled | growth rescue, % at 18.8 µM;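 active = every valid replicate shows activation above 250% relative to neutral control wells; inactive = the rest, any valid replicate at or below 250%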;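 note: OY570 slx delta 5 strain wells were the positive control but not used for scaling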
# Cardio protect = protects H9c2 cardiomyocytes from peroxide injury; 0.63% of 360,000 active; protection from H2O2 cell death, % at 20 µM; H2O2 injury protection, ATPLite, 2 h;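 active = compounds giving at least 50% protection of heart cells from peroxide-induced death in the single-dose screen, raw or plate-pattern-corrected value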;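 note: 0% = DMSO wells with peroxide and 100% = DMSO wells without peroxide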
# CR mimetic SO = lowers age-related superoxide in aged yeast cells; superoxide response (% of plate mean), % at 10 µM; AID 2690; S. cerevisiae aged cells, superoxide DHE fluorescence; stronger effect = lower value; 0.18% of 330,000 active;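 active = superoxide response under a set limit, about three screen SD below normal, cut at about 65% in these data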;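 note: yeast aged for seven days with compound at 30 °C before DHE staining; 100% = average MFI of all compound-treated wells on the plate with controls excluded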
# FAS TE block = FAS thioesterase (human) inhibition; P49327; recombinant FAS-TE, OMFH fluorogenic substrate, fluorescence endpoint; inhibition, % at 15 µM; 0.67% of 360,000 active;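 active = compounds whose normalised, plate-corrected inhibition of enzyme fluorescence in the single-dose primary screen is 50% or more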;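 note: 0% = DMSO with enzyme and 100% = substrate without enzyme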
# Target sequence (P49327 whole entry, looked up): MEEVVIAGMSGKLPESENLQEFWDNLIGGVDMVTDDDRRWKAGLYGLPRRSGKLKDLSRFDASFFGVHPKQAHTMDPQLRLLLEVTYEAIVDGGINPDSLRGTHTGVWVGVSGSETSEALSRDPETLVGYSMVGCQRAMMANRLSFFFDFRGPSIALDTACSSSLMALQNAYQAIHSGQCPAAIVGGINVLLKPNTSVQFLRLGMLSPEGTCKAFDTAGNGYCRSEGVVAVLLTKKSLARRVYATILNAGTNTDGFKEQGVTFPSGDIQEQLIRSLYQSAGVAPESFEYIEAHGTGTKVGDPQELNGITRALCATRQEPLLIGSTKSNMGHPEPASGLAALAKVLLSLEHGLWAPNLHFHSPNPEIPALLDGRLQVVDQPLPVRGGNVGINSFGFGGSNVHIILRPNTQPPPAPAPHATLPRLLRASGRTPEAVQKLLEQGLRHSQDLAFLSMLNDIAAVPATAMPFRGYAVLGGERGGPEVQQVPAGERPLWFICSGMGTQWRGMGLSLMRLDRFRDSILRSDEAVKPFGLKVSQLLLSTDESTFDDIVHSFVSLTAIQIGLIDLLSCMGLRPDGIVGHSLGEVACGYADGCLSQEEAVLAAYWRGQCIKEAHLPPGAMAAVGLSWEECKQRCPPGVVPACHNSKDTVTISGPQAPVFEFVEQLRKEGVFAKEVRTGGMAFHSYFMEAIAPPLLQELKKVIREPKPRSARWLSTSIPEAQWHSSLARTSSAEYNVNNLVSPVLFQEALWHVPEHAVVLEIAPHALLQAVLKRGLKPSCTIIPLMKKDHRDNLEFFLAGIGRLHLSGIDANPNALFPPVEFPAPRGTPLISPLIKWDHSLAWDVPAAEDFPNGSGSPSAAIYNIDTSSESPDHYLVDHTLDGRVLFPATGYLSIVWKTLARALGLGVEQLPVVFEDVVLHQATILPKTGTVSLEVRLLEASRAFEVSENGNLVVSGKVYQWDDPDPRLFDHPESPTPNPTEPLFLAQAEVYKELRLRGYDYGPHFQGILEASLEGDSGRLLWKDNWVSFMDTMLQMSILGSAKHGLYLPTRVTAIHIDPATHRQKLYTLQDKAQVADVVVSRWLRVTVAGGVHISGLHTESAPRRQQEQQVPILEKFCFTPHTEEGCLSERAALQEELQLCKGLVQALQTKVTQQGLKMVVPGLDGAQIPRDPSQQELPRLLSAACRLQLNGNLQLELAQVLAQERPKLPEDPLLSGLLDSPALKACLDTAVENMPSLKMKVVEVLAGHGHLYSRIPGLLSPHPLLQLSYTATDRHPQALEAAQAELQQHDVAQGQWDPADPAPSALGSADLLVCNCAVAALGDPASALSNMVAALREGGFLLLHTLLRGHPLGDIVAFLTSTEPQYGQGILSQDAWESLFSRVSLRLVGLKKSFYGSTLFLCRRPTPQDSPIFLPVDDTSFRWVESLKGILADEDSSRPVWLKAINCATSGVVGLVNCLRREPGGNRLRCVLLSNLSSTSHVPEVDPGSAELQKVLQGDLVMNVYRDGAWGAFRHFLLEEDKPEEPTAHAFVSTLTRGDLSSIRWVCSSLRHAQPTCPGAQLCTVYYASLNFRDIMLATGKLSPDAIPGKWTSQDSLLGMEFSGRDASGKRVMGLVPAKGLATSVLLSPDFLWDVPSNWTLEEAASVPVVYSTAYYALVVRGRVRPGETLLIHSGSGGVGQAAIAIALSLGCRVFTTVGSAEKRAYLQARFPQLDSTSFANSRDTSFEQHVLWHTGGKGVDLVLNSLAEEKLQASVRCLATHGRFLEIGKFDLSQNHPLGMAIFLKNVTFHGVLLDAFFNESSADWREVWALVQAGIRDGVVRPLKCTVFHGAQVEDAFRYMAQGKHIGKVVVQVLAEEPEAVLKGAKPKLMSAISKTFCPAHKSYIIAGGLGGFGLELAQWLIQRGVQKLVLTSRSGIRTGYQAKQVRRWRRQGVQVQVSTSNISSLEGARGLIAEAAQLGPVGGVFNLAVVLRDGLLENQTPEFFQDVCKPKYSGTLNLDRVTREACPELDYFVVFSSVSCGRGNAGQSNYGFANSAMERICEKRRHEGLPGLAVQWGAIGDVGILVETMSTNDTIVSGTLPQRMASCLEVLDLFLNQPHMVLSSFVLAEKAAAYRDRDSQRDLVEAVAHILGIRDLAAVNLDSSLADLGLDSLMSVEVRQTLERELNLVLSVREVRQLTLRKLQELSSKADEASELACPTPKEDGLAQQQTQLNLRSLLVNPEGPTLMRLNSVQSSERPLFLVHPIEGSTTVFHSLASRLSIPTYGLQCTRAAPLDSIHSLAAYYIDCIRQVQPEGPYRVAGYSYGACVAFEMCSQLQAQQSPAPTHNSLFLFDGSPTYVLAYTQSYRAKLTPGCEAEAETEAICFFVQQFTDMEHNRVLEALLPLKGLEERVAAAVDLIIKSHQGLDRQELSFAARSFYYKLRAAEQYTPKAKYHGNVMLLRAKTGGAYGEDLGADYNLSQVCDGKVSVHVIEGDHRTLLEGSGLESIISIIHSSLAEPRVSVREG
# aDG glyco up = increases alpha dystroglycan glycosylation; Pro5-aDG cells, alpha-DG glycosylation AlphaScreen (IIH6); 0% Pro5, 100% B10-LARGE cell signal; activation, % at 10 µM; 0.22% of 360,000 active;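 active = activation of at least 8% versus controls, or a plate z-score of at least 8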;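 note: Pro5 are CHO cells carrying HIG-tagged alpha-DG that lacks glycosylation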
# Mot1 SUMO dose = SUMO pathway inhibitors in yeast Mot1-301 growth; shares compounds with SUMO Mot1 rescue; S. cerevisiae Mot1-301 galactose growth, ATP luminescence, 24 h; -100 = growth of slx-deleted rescue strain; 2,300 tested, under 10 active; growth activity, percent, % at 42 µM;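 active = Signal drops as the depositor expects, and the fitted half-maximal dose is no more than ten times the top valid tested dose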;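 note: more negative values mean stronger growth rescue toward the control strain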
# The depositor's hits bear a star; / = no result given; + = active, no number; ! = not active in a repeat; [ ] = remark or other dose.
SMILES,MPTP inh,SUMO Mot1 rescue,Cardio protect,CR mimetic SO,FAS TE block,aDG glyco up,Mot1 SUMO dose
Cc1cc(C)c2cc(C)c3nnc(SCC(=O)NCc4ccc5c(c4)OCO5)n3c2c1,2,621*,16,118,4,0,0
Cc1ccc(OCC(=O)NN2C(=O)c3ccccc3C2=O)c(C)c1,-6,436*,-1,104,-2,0,1
CC(NC(=O)c1cccs1)c1ccc(Br)cc1 (stereo not given),2,800*,0,95,2,0,0
N#Cc1ccc2[nH]c(CO)c(-c3ccccc3)c2c1,5,+,-5,101,5,0,-1
Cn1cc(Br)c(C(=O)Nc2nccs2)n1,1,626*,-2,102,-16,0,0
C=CCOC(=O)C(C#N)c1nc2ccccc2nc1N1CCN(Cc2ccccc2)CC1 (stereo not given),-2,501*,-1,112,21,0,0
COc1ccc2[nH]c(C(=O)N3CCN(c4ccccc4F)CC3)c(C)c2c1,0,2,-5,132,7,0,/
C[C@H](CO)N1C[C@H](C)[C@H](CN(C)C(=O)Nc2cccc3ccccc23)OCc2cnnn2CCCC1=O,-1,/,4,/,-10,0,/
CN(C)c1ccnc2sc3c(NCC(O)CO)ncnc3c12 (stereo not given),-2,616*,-4,107,-4,0,0
COc1cc(/C=N/NC(=O)C2CC(=O)N(c3ccc(C)cc3)C2)cc(OC)c1OC (stereo not given),2,5,-1,93,-5,0,/
FC(F)(F)c1nc2nc(Cl)c(Cl)nc2n1CCCN1CCOCC1,-2,/,5,/,-3,0,/
COc1ccc(NC(=S)Nc2ccccc2OC)c(OC)c1,0,476*,-4,94,0,0,-1
Cc1ccc(N/C(N)=N/c2nc(C)cc(C)n2)cc1,0,-17,-7,103,-20,1,/
O=C(Nc1cccnc1Cl)c1cc2ccccc2o1,0,567*,-12,111,-4,0,0
CC1CN(CCCOc2ccc([N+](=O)[O-])cc2)CC(C)O1 (stereo not given),0,463*,2,94,-9,0,1
Cc1nc2ccc(NC3=NCCCCC3)cc2s1,8,-1,-1,89,-11,0,/
CCCCOc1ccc(CSC(=N)N)cc1Cl,1,467*,-7,109,-100,0,-1
CN1C(C(=O)Nc2ccccn2)=C(O)c2sccc2S1(=O)=O,-2,982*!,4,107,-6,0,0
Nc1nc(N)c(-c2cccc(C(F)(F)F)c2)c(Cc2cccc(C(F)(F)F)c2)n1,3,/,-15,/,32,0,/
CN1CCc2c(sc3nc(NN)n(-c4ccc(Cl)cc4)c(=O)c23)C1,0,7,4,90,-6,0,/
O=C(COC(=O)Cc1n[nH]c(=O)c2ccccc12)Nc1c(Cl)cccc1C(F)(F)F,-1,-16,25,96,-7,0,/
O=C(Nc1ccc(S(=O)(=O)N2CCCC2)cc1)c1cnccn1,-1,0,-5,107,-3,0,/
CCOC(=O)c1ccc(NC(=O)CC2Sc3ncnn3C2=O)cc1 (stereo not given),1,674*,-8,101,-8,0,-1
O=C(Nc1ccc(F)cc1F)c1csc(-c2ccncc2)n1,-2,6,3,96,8,0,/
Cc1cccc(C)c1NC(=O)C1(N(Cc2ccco2)C(=O)CC2NC(=O)NC2=O)CCCCC1 (stereo not given),-1,413*,5,101,-12,0,0
SMILES,MPTP inh,SUMO Mot1 rescue,Cardio protect,CR mimetic SO,FAS TE block,aDG glyco up,Mot1 SUMO dose
COc1ccc(C(=O)CC(=O)C(=O)Nc2ccc(C)c(Cl)c2)cc1,2,918*,17,110,0,0,1
CCOc1ccc(N(C(=O)C2CCCO2)C2C=CS(=O)(=O)C2)cc1 (stereo not given),-1,814*,9,96,-5,0,0
COC(=O)COc1ccc(S(=O)(=O)Nc2ccc(C(N)=O)cc2)cc1C,0,12,9,103,-6,0,/
COc1ccc2[nH]c(=O)c(CN(C(=O)c3ccccn3)c3ccccc3)cc2c1,0,+,29,91,-1,0,1
CCOc1ccc(S(=O)(=O)N2CCC(C(=O)N3CCN(c4ccccc4)CC3)CC2)cc1,0,487*,-9,102,7,0,0
OC(c1ccc(Cl)c(F)c1)c1ncc(-c2ccccc2F)[nH]1 (stereo not given),6,/,-18,/,10,0,/
COC(=O)c1ccccc1NC(=O)CN1C(=O)c2ccccc2C1=O,3,-7,-1,110,-1,0,/
Nc1nc(Nc2ccc(Cl)cc2)c(NC=O)c(=O)[nH]1,0,249,1,122,-7,0,/
O=c1/c(=C/c2ccccn2)sc2n1CN(c1ccccc1)CN=2,3,5,9,105,3,0,/
O=S1(=O)C=C(Sc2nnc(-c3ccccc3)o2)c2ccccc21,0,917*,-22,122,20,0,-2
O=C(CCn1cnc(-c2ccccc2)c1-c1ccccc1)N/N=C/c1ccc(O)cc1,2,-11,8,86,6,0,/
CC(C)c1ccc(C2C(C(=O)c3ccco3)=C(O)C(=O)N2CCN2CCOCC2)cc1 (stereo not given),0,+,12,97,10,0,0
Cc1cc(C)c[n+](-c2nc3ccccc3nc2[N-]S(=O)(=O)c2ccc(Br)s2)c1,3,379*,-1,119,-10,0,0
CN(C)S(=O)(=O)c1cccc(N=c2scc(-c3ccc4c(c3)NC(=O)CO4)n2CC2CCCO2)c1 (stereo not given),1,3,-1,112,14,-1,/
O=C(O)c1ccc(Cl)c(NCc2cccs2)c1,-1,560*,-5,102,-2,0,0
CCN(CC)c1ccc(/C=N/NC(=O)OC(C)(C)C)cc1,8,568*,-3,91,-3,0,0
COCCn1c(SCC(=O)Nc2nc3ccccc3s2)nnc1-c1ccoc1C,1,601*,-12,96,-1,0,1
CC(C)(C)OC(=O)NCCCC1=CC2=CC(=O)C(C)(OC(=O)C3CCCC3)C(=O)C2=CO1 (stereo not given),/,-8,/,/,/,/,/
